{
  "source": "PubChem BioAssay AID651789",
  "about": "(National Center for Advancing Translational Sciences (NCATS), 2012)",
  "note": "Inconclusive results are not listed. Unmarked numbers belong to inactive results. Activity calls are given as the source filed them. Calls come from the whole dose curve; as a rule, active = well fitted inhibition curve with a large enough effect; inconclusive = small, poorly fitted or top-dose-only effect; inactive = no such curve, though single readings can be large or run the other way. Potency is the fitted concentration of half-maximal effect.",
  "data": [
    {"experiment": "Acumen qHTS Assay for Inhibitors of the mTORC1 Signaling Pathway in WT MEF Cells: Hit Validation; note: nearly all actives have a fitted effect of over 60% in size;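 for activity change, negative = inhibition: phospho-rpS6 Ser235/236 immunofluorescence normalised to propidium iodide cell stain; percent of cells above a cutoff set by 7.5 nM rapamycin treated wells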", "conditions": "Acumen imaging; series mostly up to 37.3 µM; activity change, negative = inhibition: at the top concentration", "outline": "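Read-out is immunofluorescent phospho-rpS6 (Ser235/236) normalised to PI-stained cell number, reported as % active cells using a 7.5 nM rapamycin threshold. Cells: WT or Tsc2-/-, p53-/- MEFs, compound-exposed 24 h at 37C; PI count also tracks viability.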", "units": {"activity change, negative = inhibition": "%"}, "values": [
      {"smiles": "CCCCOc1cccc(C(=O)N2CCN(CCc3ccncc3)CC2)c1", "activity change, negative = inhibition": 39.3},
      {"smiles": "CCOC(=O)c1c(NC(=O)c2ccc(S(=O)(=O)N(CCOC)CCOC)cc2)sc2c1CC(C)(C)NC2(C)C", "Potency": "3.29 µM (active)"},
      {"smiles": "CCOC(=O)C(Cc1c[nH]c2ccccc12)NC(=O)COc1ccc(Cl)cc1", "note": "(stereo not given)", "activity change, negative = inhibition": 0.217},
      {"smiles": "Cc1ccc(C)c(NC(=O)c2nc(S(=O)(=O)Cc3ccc(F)cc3)ncc2Cl)c1", "Potency": "2.33 µM (active)"},
      {"smiles": "COc1ccc(S(=O)(=O)NCCc2csc3nc(-c4ccc(Cl)cc4)nn23)cc1C", "activity change, negative = inhibition": 0.763},
      {"smiles": "Cc1ccc(C)c(N2CCN(CCCNC(=O)c3nnc(Cc4ccc(F)cc4Cl)o3)CC2)c1", "activity change, negative = inhibition": -11.5},
      {"smiles": "CCc1ccc(NC(=O)C2CCCN(S(=O)(=O)c3cccc4cccnc34)C2)cc1", "note": "(stereo not given)", "activity change, negative = inhibition": -27},
      {"smiles": "COc1ccc(OCC(=O)Nc2ccc3nn(-c4ccc(OC)cc4)nc3c2)cc1", "activity change, negative = inhibition": 34.3},
      {"smiles": "CC(C)c1nnc(NC(=O)c2nc(S(=O)(=O)Cc3ccccc3)ncc2Cl)s1", "Potency": "5.21 µM (active)"},
      {"smiles": "O=C(CCCn1c(=O)c2ccccc2n(Cc2cccc(Cl)c2)c1=O)NCCc1ccc(Cl)cc1", "activity change, negative = inhibition": 37.4},
      {"smiles": "Cc1c(C(=O)Nc2ccc(F)cc2F)nnn1-c1ccccc1Br", "activity change, negative = inhibition": 7.63},
      {"smiles": "CS(=O)(=O)CCNCc1ccc(-c2ccc3ncnc(Nc4ccc(OCc5cccc(F)c5)c(Cl)c4)c3c2)o1", "activity change, negative = inhibition": 1.69},
      {"smiles": "FC(F)(F)c1cccc(Nc2c3c(nc4ccc(Cl)cc24)CCC3)c1", "Potency": "16.5 µM (active)"},
      {"smiles": "Cc1ccc(C(C)C)c(OCC(=O)Nc2cc(-c3nc4ccccc4[nH]3)ccc2C)c1", "activity change, negative = inhibition": -2.29},
      {"smiles": "COC(=O)c1ccccc1NC(=O)CSc1n[nH]c(CC(C)C)n1", "activity change, negative = inhibition": 3.82}
    ]}
  ]
}
